{"source": "PubChem BioAssay (NCI)", "note": "About 83,000 compounds went through this panel and 20% of them were active in at least one assay; those are over-represented in the sample as a whole.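 96-well plates, one dose, 48 hours. Percent growth reported; active if below 10.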 Values without a mark were called inactive. Calls of active or inactive are those of the source."}
{"tested_on": "MDA-MB-468 breast", "experiment": "NCI-60 one-dose screen, 48 h (100 = growth as untreated, 0 = no growth, -100 = all killed)", "details": "10 µM unless noted"}
{"molecule": "COc1cc2cc(Oc3ccc(NC(=O)c4cc(C(F)(F)F)cc(C(F)(F)F)c4)cc3)c(C)nc2cc1OCCN1CCOCC1", "growth": "66.9%"}
{"molecule": "O=C(/C=C/c1ccc(Cl)cc1)c1ccc(-n2cc(CN3CCN(c4cc5c(cc4F)c(=O)c(C(=O)O)cn5C4CC4)CC3)nn2)cc1", "growth": "74.4%"}
{"molecule": "N/C(=N\\N=C\\c1cc2ccccc2[nH]1)N/N=C/c1cc2ccccc2[nH]1", "growth": "107%"}
{"molecule": "COc1cc(/C=C/C(=O)Nc2cccnc2Nc2ccc(F)cc2)cc(OC)c1OC", "growth": "97.4%"}
{"molecule": "CCc1cc2c(cc1N1CCC(N3CCOCC3)CC1)C(C)(C)c1[nH]c3cc(C#N)ccc3c1C2=O", "growth": "-38.2% (active)"}
{"molecule": "Clc1cc(Cl)c(OCC#CI)cc1Cl", "growth": "-26% (active)"}
{"molecule": "CCCS(=O)(=O)Nc1cccc(Nc2ncnc3cc(NC(=O)CCl)ccc23)c1Cl", "growth": "-41.8% (active)"}
{"molecule": "Nc1ncnc2c1N=C(c1ccc(Br)cc1)CC(c1cccc(Nc3ccnc4cc(C(F)(F)F)ccc34)c1)N2", "note": "(stereo not given)", "growth": "60.7%"}
{"molecule": "CCN(CC)c1ccc(/C=C/C2=[N+](C)c3ccccc3C2(C)C)c(C)c1", "growth": "-9.14% (active)"}
{"molecule": "CCNc1cc2c(cc1Br)-c1ccccc1C2=O", "growth": "50.2%"}
{"molecule": "COC(=O)c1nc(-c2ccc(C)cc2)oc1S(=O)(=O)c1ccc(Cl)cc1", "growth": "101%"}
{"molecule": "N#Cc1c(-c2ccc(Cl)cc2)nc(NCCO)[nH]c1=O", "growth": "119%"}
{"molecule": "CCc1cccc(Sc2cc(C(=O)N3Cc4ccc(OCCN(C)C)cc4C3)ccc2O)c1", "growth": "30.6%"}
{"molecule": "COc1ncc(-c2ccc3ncnc(Nc4cccc(Cl)c4)c3c2)cc1N(S(C)(=O)=O)S(C)(=O)=O", "growth": "-3.15% (active)"}
{"molecule": "C#C[C@]1(O)CC[C@H]2[C@@H]3CC=C4c5nc(Nc6ccc(OC)cc6OC)sc5CC[C@]4(C)[C@H]3CC[C@@]21C", "growth": "-6.78% (active)"}
{"molecule": "CC[C@]1(O)C[C@@H]2CN(CCc3c([nH]c4ccccc34)[C@@](C(=O)OC)(c3cc4c(cc3OC)N(C)[C@H]3[C@@](O)(C(=O)OC)[C@H](OC(=O)CCCBr)[C@]5(CC)C=CCN6CC[C@]43[C@@H]65)C2)C1", "growth": "31.8%"}
{"molecule": "Oc1ccc(C(c2ccc(O)cc2)c2ccc(Cl)cn2)cc1", "growth": "-30.9% (active)"}
{"molecule": "CCCCn1c(C)nc2ccc(Nc3nc(N4CCN(C)CC4)nc4nc[nH]c34)cc21", "growth": "82.2%"}
{"molecule": "CC(C)(C)OC(=O)N1CC(Cn2cc(C(F)(F)F)c3c(Cl)ncnc32)C1", "growth": "-46.8% (active)"}
{"molecule": "CC(CSc1n[nH]c(=S)s1)c1ccccc1", "note": "(stereo not given)", "growth": "114%"}
{"molecule": "CCN(CC)C12CCCCC1(C)C(C#N)(C#N)C(C#N)=C(N)O2", "note": "(stereo not given)", "growth": "93.5%"}
{"molecule": "Nc1nc2c(c(=O)[nH]1)C(c1ccc3c(c1)OCO3)C=C(C(=O)O)N2", "note": "(stereo not given)", "growth": "107%"}
{"molecule": "COc1ccc(-c2cc(-c3ccc(Nc4nc(Nc5ccccc5)nc(Nc5ccc(Cl)cc5)n4)cc3)nc(N)c2C#N)cc1", "growth": "-31.1% (active)"}
{"molecule": "Cc1[nH]c(C(=O)Nc2ccc(C(N)=O)cc2NC(C)C)c(Cl)c1Cl", "growth": "83.7%"}
{"molecule": "CC1(C)CC[C@]23CC[C@]4(C)[C@H](CC[C@@H]5[C@@]6(C)CCNCC(C)(C)[C@@H]6CC[C@]54C)[C@H]2[C@H]1OC3", "growth": "65.4%"}
{"molecule": "COc1ccc(-n2c(COc3ccc(F)cc3)n[nH]c2=S)cc1", "growth": "103%"}
{"molecule": "C=CCn1c(SCC(=O)Nc2ccc(C(=O)/C=C/c3cc(OC)c(OC)c(OC)c3)cc2)nnc1-c1ccccc1", "growth": "82%"}
{"molecule": "CC1=CC(c2ccco2)=C2C(N)=NNC2N1", "note": "(stereo not given)", "growth": "104%"}
{"molecule": "COc1cc(/C=N/Nc2ncc(-c3cc4cc5c(cc4o3)OCO5)s2)cc(OC)c1OC", "growth": "25.2%"}
{"molecule": "COc1ccc(CC(C)=C(c2ccc(OCCN3CCCC3)cc2)c2ccc(OCCN3CCCC3)cc2)cc1", "growth": "-85.2% (active)"}
{"molecule": "Cc1ccc(C(CC(=O)O)c2c(C)[nH][nH]c2=O)cc1", "note": "(stereo not given)", "growth": "101%"}
{"molecule": "Cc1c(-c2ccc(O)cc2)n(Cc2ccc(OCCN3CCCCCC3)cc2)c2ccc(O)cc12", "growth": "74%"}
{"molecule": "CCN1CCN(Cc2cn(-c3ccc(S(N)(=O)=O)cc3)nn2)CC1", "growth": "99.7%"}
{"molecule": "CN(C)c1nc(-c2cccs2)n2nc(-c3ccc(Cl)cc3)cc2n1", "growth": "33.6%"}
{"molecule": "CC(=O)C1CCC(C)=CC1=O", "note": "(stereo not given)", "growth": "116%"}
{"molecule": "Cn1c(=O)c2[nH]c(NN)nc2n(C)c1=O", "growth": "122%"}
{"molecule": "Cc1ccc(/C=C(\\C#N)C(=O)Nc2ncc(Cc3cc(Cl)ccc3Cl)s2)o1", "growth": "69.6%"}
{"molecule": "CC(C)C1=NOC(=O)C1=Cc1cn(-c2ccccc2)nc1-c1ccc(Cl)cc1", "growth": "86.7%"}
{"molecule": "CC(=O)OC[C@]12CC[C@@H]([C@@H](C)c3nnc(-c4ccncc4)o3)[C@@H]1[C@H]1CC[C@@H]3[C@@]4(C)CC[C@H](OC(C)=O)C(C)(C)[C@@H]4CC[C@@]3(C)[C@]1(C)CC2", "growth": "59%"}
{"molecule": "CN(C)CCCN(Cc1ccccc1O)C(=S)Nc1ccc(Cl)cc1", "growth": "89.6%"}
